Holding throughout (conditions): compound concentration in added solution (µM; 5 µl added to 20 µl cells): 10; 18 h
The subject of assay [1] is A431. Put plainly: LBPA endosome anti-LBPA integrated intensity (sum per cell), Z-score; higher = more LBPA staining. In short, it runs like this:
(§1)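 Four 20× images per well were taken of HeLa MZ or A431 cells that had been seeded at 3,500 per well in 20 µl onto 5 µl of 10 µM compound solution in duplicate 384-well imaging plates. Before imaging, cells were incubated 18 h, fixed in 4% PFA and stained with 6C4 anti-LBPA antibody, filipin, propidium iodide and CellTracker green. Values are Z-scores normalised in AcuityXpress from MetaXpress-derived per-cell integrated LBPA or filipin intensity, either whole-cell or within LBPA endosomes.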

Assay [2] relates to HeLa MZ. The description is as above. In short, it runs like this: as §1
The test system of assay [3] is A431. The assay is described as follows: whole-cell filipin (free cholesterol) integrated intensity, Z-score; higher = more cholesterol staining. In short, it runs like this:
as §1

The test system of assay [4] is HeLa MZ. The description is as above. In short, it runs like this: as §1
For assay [5], the system named is A431. Put plainly: filipin (cholesterol) integrated intensity within LBPA endosomes, Z-score; higher = more cholesterol in LBPA endosomes. The gist of the method: as §1
Assay [6] deals with HeLa MZ. The assay is described as above. In short, it runs like this: as §1

Where a name gives a salt, the structure may show the parent alone.

As to `CCN(CC)CCc1nc(-c2ccccc2)no1` [Oxalamine citrate salt], the “LBPA endosome anti-LBPA integrated intensity (z-score)” value in the assay with A431 [1] is -0.387; with HeLa MZ [2], 0.162. In addition, the “whole-cell filipin (z-score)” value with A431 [3] was -0.277; in the assay with HeLa MZ [4] it was -0.546. The results for the “filipin (z-score)” value in the assay with A431 [5] and with HeLa MZ [6] were -0.442 and -0.374, respectively.
For the compound `Cc1nnc(NS(=O)(=O)c2ccc(N)cc2)s1` [Sulfamethizole], the “LBPA endosome anti-LBPA integrated intensity (z-score)” value in the assay on A431 [1] was -0.497; in the assay on HeLa MZ [2], -0.619. Further, the entries for the “whole-cell filipin (z-score)” value with A431 [3] and with HeLa MZ [4] were -0.626 and -0.62, respectively. The “filipin (z-score)” value in the assay on A431 [5] is -0.469; in the assay on HeLa MZ [6], -0.463.
`CCOCCn1c(N2CCCN(C)CC2)nc2ccccc21` [Emedastine]: the “LBPA endosome anti-LBPA integrated intensity (z-score)” value in the assay with A431 [1] was -0.464; with HeLa MZ [2], 0.747. Further, the “whole-cell filipin (z-score)” value in the assay with A431 [3] was -0.629; in the assay with HeLa MZ [4], -0.502. In addition, the “filipin (z-score)” value was -0.536 in the assay with A431 [5] and -0.461 in the assay on HeLa MZ [6].
Consider `CCC[C@@H]1C[C@@H](C(=O)N[C@@H]([C@H]2O[C@H](SC)[C@H](O)[C@@H](O)[C@H]2O)[C@H](C)Cl)N(C)C1` [Clindamycin hydrochloride], for which the “LBPA endosome anti-LBPA integrated intensity (z-score)” value with A431 [1] is -0.543; in the assay with HeLa MZ [2] it was -0.18. For the same compound, the “whole-cell filipin (z-score)” value with A431 [3] is -0.979; in the assay with HeLa MZ [4], -0.574. In addition, the “filipin (z-score)” value was -0.567 in the assay on A431 [5] and -0.563 in the assay on HeLa MZ [6].
With `N#Cc1ccc(C2CCCc3cncn32)cc1` (configuration not stated) [Fadrozole hydrochloride], the “LBPA endosome anti-LBPA integrated intensity (z-score)” value with A431 [1] is -0.639; in the assay with HeLa MZ [2], -1.49. Also, the “whole-cell filipin (z-score)” value is -1.18 in the assay with A431 [3] and -0.874 with HeLa MZ [4]. Besides, the “filipin (z-score)” value was -0.538 in the assay with A431 [5] and -0.502 in the assay with HeLa MZ [6].
With `OC(CCCN1CCCCC1)(c1ccccc1)c1ccccc1` [Diphenidol hydrochloride], the “LBPA endosome anti-LBPA integrated intensity (z-score)” value in the assay with A431 [1] is -0.218; in the assay with HeLa MZ [2], 0.517. In addition, the “whole-cell filipin (z-score)” value with A431 [3] was -0.613; with HeLa MZ [4], -0.594. Besides, the “filipin (z-score)” value with A431 [5] was -0.133; in the assay with HeLa MZ [6], -0.0129.
In the case of `O=C(O)CN(CCN(CC(=O)O)CC(=O)O)CCN(CC(=O)O)CC(=O)O` [Pentetic acid], the “LBPA endosome anti-LBPA integrated intensity (z-score)” value in the assay with A431 [1] was -0.425; in the assay on HeLa MZ [2], -1.12. The “whole-cell filipin (z-score)” value in the assay with A431 [3] is -0.45; in the assay on HeLa MZ [4], -0.669. The “filipin (z-score)” value with A431 [5] was -0.443; in the assay on HeLa MZ [6], -0.521.
On to `CC(CCc1ccc(O)cc1)NCCc1ccc(O)c(O)c1` (configuration not stated) [Dobutamine hydrochloride], for which the “LBPA endosome anti-LBPA integrated intensity (z-score)” value with A431 [1] was -0.212; in the assay with HeLa MZ [2] it was 0.142. The “whole-cell filipin (z-score)” value with A431 [3] is -0.349; in the assay on HeLa MZ [4], -0.893. Moreover, the results for the “filipin (z-score)” value with A431 [5] and in the assay with HeLa MZ [6] were -0.473 and -0.28, respectively.
`CC1(C)NC(=O)N(c2ccc([N+](=O)[O-])c(C(F)(F)F)c2)C1=O` [Nilutamide]: the “LBPA endosome anti-LBPA integrated intensity (z-score)” value in the assay on A431 [1] is -0.466; in the assay on HeLa MZ [2], -0.349. Moreover, the “whole-cell filipin (z-score)” value in the assay on A431 [3] was -0.373; with HeLa MZ [4] it was -0.711. The results for the “filipin (z-score)” value in the assay with A431 [5] and in the assay on HeLa MZ [6] were -0.474 and -0.472, respectively.
As for `Cn1c(=O)c2c(ncn2C)n(C)c1=O` [Caffeine], the “LBPA endosome anti-LBPA integrated intensity (z-score)” value is -0.331 in the assay on A431 [1] and -0.197 in the assay with HeLa MZ [2]. Moreover, the “whole-cell filipin (z-score)” value with A431 [3] was -0.0359; with HeLa MZ [4], 0.547. Besides, the “filipin (z-score)” value in the assay on A431 [5] was -0.318; in the assay on HeLa MZ [6], -0.108.
For the compound `CC1(C)S[C@@H]2[C@H](NC(=O)Cc3ccccc3)C(=O)N2[C@H]1C(=O)O` [Benzylpenicillin sodium], the “LBPA endosome anti-LBPA integrated intensity (z-score)” value with A431 [1] was -0.349; in the assay with HeLa MZ [2] it was 1.42. For the same compound, the “whole-cell filipin (z-score)” value is -0.101 in the assay with A431 [3] and 2.18 in the assay on HeLa MZ [4]. For the same compound, the “filipin (z-score)” value in the assay on A431 [5] was -0.427; in the assay with HeLa MZ [6], -0.552.
Regarding `COc1cc(C(=O)OCCCN2CCCN(CCCOC(=O)c3cc(OC)c(OC)c(OC)c3)CC2)cc(OC)c1OC` [Dilazep dihydrochloride], the “LBPA endosome anti-LBPA integrated intensity (z-score)” value is 3.35 in the assay on A431 [1] and 1.34 in the assay with HeLa MZ [2]. Further, the “whole-cell filipin (z-score)” value in the assay on A431 [3] was found to be 3.19; with HeLa MZ [4] it was 3.53. The figures for the “filipin (z-score)” value with A431 [5] and in the assay on HeLa MZ [6] were 3.75 and 4.35, respectively.

These data come from the supplement of paper PMC6607015.
